High-throughput results (PubChem)
An excerpt weighted towards active compounds, which were near 0.7% of everything screened.
PINK1 modulator: changes PINK1 expression; PINK1 immunofluorescence, high-content cytometry, 24 h; actives 0.2% (n = 410,000); Potency, µM (top dose mostly 76.6 µM), hits mostly activators; active = well fitted activation curve with a large enough effect; inconclusive = small, poorly fitted or top-dose-only effect; cell line not stated here; also: nearly all actives have a fitted effect of over 65% in size
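Stable cell line, 250 cells/well, 12 h attachment; compounds pinned at 5 concentrations, 24 h; CCCP control. Fixed with nuclear dye, primary antibodies 12 h at 10 degrees C, secondary plus cell stain; laser-scanning cytometer read.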
Epigenetic reg: derepresses silenced GFP reporter in murine cells | murine LDR cells, GFP reporter derepression, 30 h | Potency, µM (titrated, usually from 53.9 µM), hits mostly activators | actives 0.2% (n = 280,000) | AID 1865; also: nearly all actives have a fitted effect of over 60% in size
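In this reporter-derepression format, murine cells bearing a silenced integrated CMV-GFP locus incubate with test compound (30 h, 37 C), then are washed and imaged; fluorescent objects of 20–120 um count as induced cells.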
Vif-A3G inh: inhibitors of Vif-APOBEC3G interaction | Q9HC16 | HeLa A3G-eYFP + Vif (tagged APOBEC3G with the HIV-1 protein that degrades it), YFP fluorescence, overnight | Potency, µM (titrated, usually from 46.1 µM), hits mostly inhibitors | actives 0.076% (n = 410,000); also: nearly all actives have a fitted effect of over 60% in size
Target sequence (Q9HC16 whole entry, looked up): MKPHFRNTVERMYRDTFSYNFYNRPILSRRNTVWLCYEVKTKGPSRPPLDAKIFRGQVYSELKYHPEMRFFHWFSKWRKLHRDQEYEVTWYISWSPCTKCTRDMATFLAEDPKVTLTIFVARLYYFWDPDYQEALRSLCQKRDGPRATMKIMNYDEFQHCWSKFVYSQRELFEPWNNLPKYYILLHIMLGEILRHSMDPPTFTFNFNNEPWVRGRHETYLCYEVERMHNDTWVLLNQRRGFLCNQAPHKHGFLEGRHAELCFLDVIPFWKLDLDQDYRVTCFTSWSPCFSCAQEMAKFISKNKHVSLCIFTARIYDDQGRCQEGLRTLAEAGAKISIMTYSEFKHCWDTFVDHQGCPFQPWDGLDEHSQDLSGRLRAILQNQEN
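HeLa cells stably expressing Vif and C-terminally eYFP-tagged A3G, seeded overnight at 37 deg C, then exposed to compound by pintool overnight at 37 deg C. Rise in yellow fluorescence (Ex 488/Em 500-530, Acumen) marks blocked Vif-driven A3G degradation.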
Vif-APOBEC3F blk: blocks the Vif interaction with APOBEC3F. HeLa A3F-eYFP + Vif (tagged APOBEC3F with the HIV-1 protein that degrades it), YFP fluorescence increase. Potency, µM (highest dose often 46.1 µM). actives 0.2% (n = 390,000). AID 602313; also: nearly all actives have a fitted effect of over 65% in size
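HeLa cells stably expressing A3F-eYFP plus Vif, plated and incubated overnight at 37 deg C, then exposed to compounds overnight at 37 deg C. Blocked degradation read as raised yellow fluorescence (Ex 488/Em 500-530).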
GLS inhibitor: inhibitors of human glutaminase (GLS); AID 624170; GLS enzymatic activity, qHTS titration; O94925; actives 0.21% (n = 410,000); Potency, µM (highest dose often 45.5 µM), usual class: inhibitors
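Enzyme dispensed in phosphate buffer (45 mM, pH 8.2, 0.02% Tween-20), compounds pinned in, then 1 mM L-glutamine solution and the glutamate oxidase–HRP–Amplex Red mix added; fluorescence read immediately and again after 30 min at room temperature.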
Large screens that a line does not name were inactive; ! = repeats disagree. Unless noted, calls follow the shape of the dose curve; as a rule, active = well fitted curve in the direction sought with a large enough effect; inconclusive = small, poorly fitted or top-dose-only effect, or another doubt; inactive = no such curve, though single readings can be large; an effect the other way counts as inactive or inconclusive.

COc1ccccc1C1CN(Cc2c(C)nn(C)c2Cl)Cc2ccccc2O1 (stereo not drawn)	none (no result: Epigenetic reg, Vif-A3G inh, Vif-APOBEC3F blk, GLS inhibitor)
COC(=O)c1cc(CNC(=O)c2ccc(N(C)C)cc2)cc(NC(=O)c2ccccc2Cl)c1	none (no result: Epigenetic reg, Vif-A3G inh, Vif-APOBEC3F blk, GLS inhibitor)
CC(=O)Nc1ccc(S(=O)(=O)Nc2nc3ccccc3nc2N2CCc3ccccc3C2)cc1	none
COc1ccc(/C=C/C(=O)CC(=O)/C=C/c2cccc(O)c2OC)cc1O	Epigenetic reg 12.6µM (no result: PINK1 modulator, Vif-A3G inh, Vif-APOBEC3F blk, GLS inhibitor)
CCN(CC)c1ccc2cc(-c3nc(-c4cc(OC)c(OC)c(OC)c4)no3)c(=O)oc2c1	Epigenetic reg 13µM, Vif-A3G inh inconclusive, Vif-APOBEC3F blk inconclusive
Cc1ccc(S(=O)(=O)Nc2nc3ccccc3nc2N2CCN(c3ccccc3F)CC2)cc1	none
Cc1oc(-c2ccccc2NC(=O)c2ccccn2)nc1CNC(=O)c1cccc(C#CC(C)(C)O)c1	none (no result: Epigenetic reg, Vif-A3G inh, Vif-APOBEC3F blk, GLS inhibitor)
CCn1c(/C=C/c2c(C)n(CC)c3ccccc23)nc2ccccc2c1=O	PINK1 modulator 17.8µM
Cn1c(=O)c(C(=O)c2ccccc2)nc2ccccc21	GLS inhibitor 11.2µM
CCN(c1ccc(OC)cc1)S(=O)(=O)c1ccc2[nH]c3c(c2c1)CCCCC3	PINK1 modulator 25.1µM
Cc1c(C(=O)NCCN2CCC(c3ccccc3)CC2)cnn1-c1nccc(-c2cccs2)n1	none (no result: Epigenetic reg, Vif-A3G inh, Vif-APOBEC3F blk, GLS inhibitor)
Cc1ccc(NC(=O)c2ccc(NCCc3ccccc3)c([N+](=O)[O-])c2)cc1F	PINK1 modulator inconclusive, Epigenetic reg 12.6µM
O=C(NC(=S)Nc1cccc(NC(=S)NC(=O)c2ccccc2)c1)c1ccccc1	none (no result: Epigenetic reg)
Oc1c(C(Nc2ccccn2)c2ccccn2)ccc2cccnc12 (stereo not drawn)	Epigenetic reg 3.55µM
CCOC(=O)c1c(Nc2ccc(Cl)cc2)sc(/C=C2\C=Nc3ccccc32)c1O	PINK1 modulator 10µM, Epigenetic reg 7.08µM, Vif-APOBEC3F blk 7.08µM
CC1(C)Cc2c(sc3ncn4c(=S)[nH]nc4c23)CO1	GLS inhibitor 12.6µM
CN1CC=C2C(C#N)=C(N)C(C#N)(C#N)[C@H](c3ccoc3)[C@H]2C1	PINK1 modulator 40µM
ClCc1nc2ccccc2n1Cc1ccccc1	Vif-A3G inh inconclusive, Vif-APOBEC3F blk 5.62µM (no result: Epigenetic reg)
O=S(=O)(Nc1nc2ccccc2nc1N1CCc2ccccc2C1)c1ccc(Br)cc1	PINK1 modulator inconclusive, Vif-APOBEC3F blk 22µM
O=c1c2cc(F)ccc2sn1-c1ccc(F)cc1	PINK1 modulator inconclusive, GLS inhibitor 10µM (no result: Epigenetic reg)
Oc1cc(-c2nc3ccccc3s2)cc2c1OCCN(Cc1cn[nH]c1-c1ccc(Cl)cc1)C2	none (no result: Epigenetic reg, Vif-A3G inh, Vif-APOBEC3F blk, GLS inhibitor)
CC(=O)Oc1cc(C(=O)OCC(=O)N2CCc3ccccc3C2)cc(OC(C)=O)c1OC(C)=O	GLS inhibitor 6.31µM (no result: Epigenetic reg)
N#CC1=C(N)C(C#N)(C#N)[C@H](c2c(F)cccc2F)[C@H]2CC3(CC=C12)OCCO3	Epigenetic reg inconclusive, Vif-A3G inh 12.6µM, Vif-APOBEC3F blk 22.4µM
CN1C[C@@H]2C(c3ccccc3)C3(c4ccc(C#N)cc4)CC2(C3)[C@H]1c1ccccc1 (stereo partly drawn)	none
O=C(NCc1nnc2n1CCN(Cc1cc(F)cc(F)c1)CC2)c1cccc(F)c1	none (no result: Epigenetic reg, Vif-A3G inh, Vif-APOBEC3F blk, GLS inhibitor)
CCN(Cc1ccccc1)S(=O)(=O)c1ccc2[nH]c3c(c2c1)CCCCC3	PINK1 modulator inconclusive
CN1CCN(c2nc3ccccc3nc2NS(=O)(=O)c2ccc(Br)cc2)CC1	Vif-APOBEC3F blk 10µM (no result: Epigenetic reg)
Cc1cc(C(=O)NNC(=O)/C=C/c2ccco2)c(C)o1	GLS inhibitor 10µM (no result: Epigenetic reg)
CCOC(=O)N1CCN(c2c(F)cc3[nH]c(=S)[nH]c3c2Br)CC1	GLS inhibitor 7.1µM
FC(F)(F)c1cnc(NNC(=S)Nc2ccccc2Cl)c(Cl)c1	PINK1 modulator inconclusive, GLS inhibitor inconclusive
CC(=O)c1ccc(-c2ccc3c4c(ccc3c2)OC(CNC(=O)C(C)N2CCOCC2)C4)s1 (stereo not drawn)	none (no result: Epigenetic reg, Vif-A3G inh, Vif-APOBEC3F blk, GLS inhibitor)
O=C(CN1Cc2ccccc2OC(c2ccsc2)C1)N1CCC(c2nc3ccccc3[nH]2)CC1 (stereo not drawn)	none (no result: Epigenetic reg, Vif-A3G inh, Vif-APOBEC3F blk, GLS inhibitor)
N#CC1=C(N)Oc2cc(N)ccc2C1c1cccc(F)c1 (stereo not drawn)	Vif-A3G inh inconclusive (no result: Epigenetic reg)
COc1ccccc1C1CN(Cc2cccc(C)n2)Cc2ccccc2O1 (stereo not drawn)	none (no result: Epigenetic reg, Vif-A3G inh, Vif-APOBEC3F blk, GLS inhibitor)
CCN(CC)c1ccc2cc(-c3nc(-c4cccs4)no3)c(=O)oc2c1	Epigenetic reg 7.1µM, Vif-A3G inh inconclusive
Cc1cccc(CNC(=O)c2c3n(c(C)cc2=O)-c2ccccc2SC(c2ccsc2)C3)n1 (stereo not drawn)	none (no result: Epigenetic reg, Vif-A3G inh, Vif-APOBEC3F blk, GLS inhibitor)
COC(=O)C1C2CC3c4[nH]c5cc(OC)ccc5c4CCN3CC2CC(OC2CCCCO2)C1OC (stereo not drawn)	Vif-APOBEC3F blk 11.2µM (no result: Epigenetic reg)
